CYP2C19 inhib – blocks human cytochrome P450 2C19; P33261; CYP2C19 Supersomes, luciferin-H EGE luminescence, 30 min; inhibition, % at 5 µM; 96,000 tested, 21% active;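 active = CYP2C19 inhibition above a set limit at 5 µM in the primary screen, cut at about 50% in these data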
CYP2C9 inhib – inhibitors of human CYP2C9; CYP2C9 Supersomes, luciferin-H conversion, luminescence; inhibition, % at 5 µM; 96,000 tested, 20% active; AID 777;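 active = blocking of liver enzyme CYP2C9 beyond about 50% at 5 µM, limit read from the data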
Cav32 inh – inhibitors of human Cav3.2 T-type calcium channel | O95180 | Cav3.2-expressing cells, Fluo-4 calcium fluorescence FDSS; stronger effect = lower value | B-score at 10 µM | 100,000 tested, 4% active;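 active = single-dose well whose peak fluorescence ratio is a statistical outlier from its plate by either plate-standardised score or position-corrected B-score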
CYP2C19 activ – increases human CYP2C19 enzyme activity; recombinant CYP2C19, luciferin-H EGE luminescence; stronger effect = higher value; 0 = fully inhibited enzyme, 1 = untreated enzyme; 96,000 tested, under 10 active; P33261; activation factor at 5 µM;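 active = activation factor of at least 2 at 5 µM in the primary screen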
CYP2C9 act – increases human cytochrome P450 2C9 activity. P11712. recombinant CYP2C9, luciferin-H conversion, luminescence; stronger effect = higher value; factor 1 = untreated enzyme, 0 = blocked. activation factor at 5 µM. 96,000 tested, 1.4% active;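 active = activation factor of 2 or more for CYP2C9 at a 5 µM dose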
A number is an active result; i = inactive; nt = no result given. In the library only some 27% were active in any assay of this set; here they are far more common.

SMILES	CYP2C19 inhib	CYP2C9 inhib	Cav32 inh	CYP2C19 activ	CYP2C9 act
O=C(C1=C(O)/C(=C/c2ccc(O)cc2)CCC1)C(F)(F)F	nt	nt	i	nt	nt
COC(=O)c1c(NC(=O)CSc2nnc(-c3ccco3)n2C)sc(C)c1C	nt	nt	i	nt	nt
O=C(CCN1C(=O)c2ccccc2C1=O)Nc1ccccn1	i	i	i	i	i
CC1(C)Cc2c(C#N)c(N3CCN(C(=O)c4ccco4)CC3)nc(Cc3ccccc3)c2CO1	73	95	-4.6	i	i
CC1CCN(c2c(NCc3ccc(C(=O)NCc4cccnc4)cc3)c(=O)c2=O)CC1	i	i	i	i	i
CCSc1ncc(/C=N/Nc2ccccc2)n1C	i	52	i	i	i
Cc1cccc(N2CCN(C(=O)CSCc3c(C)noc3C)CC2)c1C	i	i	nt	i	i
CCCOc1ccc(C2C(C(=O)OC)=C(C)N=C3SCCC(=O)N32)cc1OCC (stereo not given)	i	i	i	i	i
CC1(C)NC(=O)N(CC(O)CN2CCOCC2)C1=O (stereo not given)	56	i	i	i	i
Cc1ccc(S(=O)(=O)NC2(C(F)(F)F)C(=O)Nc3c2c(=O)n(C)c(=O)n3C)cc1 (stereo not given)	i	i	i	i	i
Cc1ccc(-c2cc(-c3nnc(SCC(=O)NCC(C)C)n3N)c3ccccc3n2)cc1	i	78	nt	i	i
CCOC(=O)c1cnn(-c2nc(-c3ccccc3F)cs2)c1C(F)(F)F	i	i	i	i	i
COc1ccc(C(=O)N(c2ccccc2)C2C=CS(=O)(=O)C2)cc1 (stereo not given)	i	i	i	i	i
O=C(NCCF)[C@H]1C[C@@H]1[C@H](NP(=O)(c1ccccc1)c1ccccc1)c1ccccc1	nt	nt	i	nt	nt
O=C(O)CN(Cc1ccccc1)S(=O)(=O)c1ccc(F)cc1	i	i	i	i	i
CCOC(=O)N1CCN(C(=O)c2ccc3c(=O)n4c(nc3c2)CCCCC4)CC1	i	i	i	i	i
O=S(=O)(c1ccc(Cl)c(F)c1)N1CCC(c2nc(-c3ccncc3)no2)CC1	i	i	i	i	i
COc1cccc(-c2nnc(SCC(=O)NCc3ccc4c(c3)OCO4)n2Cc2ccco2)c1	i	72	-4.6	i	i
Cc1cccc(/C=N/n2c(C)cc(C)c(C#N)c2=O)c1	nt	nt	i	nt	nt
Cc1ccc(OCC(=O)Nc2ccc(S(=O)(=O)Nc3onc(C)c3C)cc2)cc1	i	i	nt	i	i
CCn1c(=O)n(CC(=O)Nc2cc(OC)c(OC)c(OC)c2)c(=O)c2ccccc21	i	i	i	i	i
O=C(O)CC(C(=O)Nc1ccc(Cl)c(Cl)c1)C1CCCO1 (stereo not given)	i	i	i	i	i
O=C(CCCOc1ccccc1)N1CCc2ccccc2C1	82.7	i	i	i	i
COc1cccc(OC)c1-c1nn2c(-c3ccco3)nnc2s1	89	68	i	i	i
COCCn1c(SC)nnc1-c1c[nH]c2ccccc12	52	i	i	i	i
SMILES	CYP2C19 inhib	CYP2C9 inhib	Cav32 inh	CYP2C19 activ	CYP2C9 act
Cc1ccc(N2C(=O)CC2(C#N)c2ccc(OCc3ccccc3)cc2)cc1 (stereo not given)	i	62	i	i	i
Cc1csc(NC(=O)CSc2nnc(-c3ccncc3)n2C)n1	i	i	i	i	i
Cn1c(SCC(=O)OC2CCCCC2)nnc1-c1ccco1	nt	nt	i	nt	nt
Cc1cc(=O)oc2c1ccc1oc(/C(=N/O)c3ccccc3)c(C)c12	i	60	i	i	i
CCCc1[nH]nc2c1C(CCc1ccccc1)C(C#N)=C(N)O2 (stereo not given)	76.7	68.8	i	i	i
C=CCN1CCN(C(c2ccc(OC)c(OC)c2)c2nnnn2C(C)(C)C)CC1 (stereo not given)	i	i	i	i	i
CCC(=O)NCCc1nc2cc(NC(=O)c3ccc(OC)cc3)ccc2n1C	i	i	i	i	i
CCOC(=O)C(C)Sc1nnc(-c2ccccc2O)n1Cc1ccccc1 (stereo not given)	i	i	i	i	i
N#Cc1ccc(N=c2ssnc2Cl)cc1	i	97	i	i	i
COC(=O)CCC(=O)Nc1cccc(C(=O)Nc2cccc(Cl)c2)c1	i	i	i	i	i
O=C(Cn1c(NCCCO)nc2ccccc21)c1cccc(Br)c1	76	82	i	i	i
CCC(=O)NCC(=O)OCC(=O)c1ccccc1	nt	nt	i	nt	nt
O=C(CSc1n[nH]c(-c2ccccc2O)n1)N1CCCc2ccccc21	82	86	i	i	i
O=S(=O)(c1cccc2cccnc12)N1CCN(c2ccccc2)CC1	98.7	i	nt	i	2.8
CS(=O)(=O)N1CCc2ccccc2C1	nt	nt	i	nt	nt
CS(=O)(=O)N(CCc1ccccc1)CC(=O)N1CCc2ccccc2C1	68	54	i	i	i
COc1cc(CNCc2cccs2)ccc1OCC(N)=O	i	i	i	i	i
O=C(NC1CCCCC1)C(c1ccccc1)N(Cc1ccco1)C(=O)Cn1cnc2ccccc21 (stereo not given)	nt	nt	-5.9	nt	nt
CCOC(=O)C(C)Oc1cccc2c(=O)n(CC(=O)N3CCCc4ccccc43)ccc12 (stereo not given)	i	i	i	i	i
CC(C)CCNC(=O)CN(C(=O)CCC(=O)Nc1ccccn1)c1ccc2c(c1)OCO2	i	58	i	i	i
CCn1c(SCC(=O)c2ccc3ccccc3c2)nnc1-c1ccco1	i	i	i	i	i
CCCCOC(=O)Nc1sc2c(c1C(=O)OC)CCC2	i	i	i	i	i
COC(=O)[C@H](C)NC(=O)Nc1cc(Cl)ccc1C	i	i	i	i	i
Cn1c(SCc2ccc(Cl)cc2)nc(C(F)(F)F)cc1=O	i	i	i	i	i
CCN1CCN(Cc2ccc(NC(=O)Nc3cccs3)cc2)CC1	i	i	i	i	i
SMILES	CYP2C19 inhib	CYP2C9 inhib	Cav32 inh	CYP2C19 activ	CYP2C9 act
Cc1ccc(S(=O)(=O)N(CC(=O)N2CCN(c3ccc(F)cc3)CC2)C2CCCCC2)cc1	i	51.5	-5.77	i	i
CC(C)(C)c1ccc(C(=O)NNC(=O)C(=O)N2CCCCC2)cc1	i	i	i	i	i
O=C(NCc1cccnc1)c1cccc(Cl)c1	72.7	i	i	i	i
CCC(C(=O)Nc1ccccc1C(=O)N1CCOCC1)N1C(=O)c2ccccc2C1=O (stereo not given)	i	i	i	i	i
CC(=O)Nc1ccc(Oc2ncccn2)c(Cl)c1	i	i	i	i	i
Cc1c(Cl)cccc1NC(=O)COc1ccc(S(=O)(=O)N2CCOCC2)cc1	i	i	i	i	i
O=C1Nc2ccccc2C1=Nc1ccc(-c2nnc3n2CCCCC3)cc1	i	i	i	i	i
Cn1c(SCC(=O)c2cc3ccccc3o2)nnc1-c1ccccc1	84	68	i	i	i
Cc1nnc2ccc(N3CCN(C(=O)c4ccccc4)CC3)nn12	i	i	i	i	i
O=C(NC1CC1)C1=C[C@@H](c2c[nH]c3ccccc23)C[C@@H](OCc2ccc(CO)cc2)O1	nt	nt	i	nt	nt
CC1CCc2ccccc2N1C(=O)c1cccs1 (stereo not given)	i	i	i	i	i
COCc1cc(=O)n2[nH]c(-c3cccc(Br)c3)cc2n1	95	i	nt	i	i

Screens as filed in PubChem BioAssay.
